Laboratory results from ChEMBL document CHEMBL4513216, “Probing the Open Global Health Chemical Diversity Library for Multistage-Active Starting Points for Next-Generation Antimalarials” (ACS Infect Dis, 2020).
Among all 69,000 compounds or so, about 8,600 (12%) showed an effect of 50% or more. The list comes from a sample in which strong results are over-represented; it also holds similar structures and randomly drawn compounds.

system: Plasmodium berghei; assay: Screen against P. berghei liver stage (PbLuc), transformed with Luciferase, at 10uM; format: functional, HepG2; conditions: tested at 10 uM

SMILES | INHIBITION [%]
COc1cc(NC(=O)C2CC(=O)N(c3cccc(F)c3)C2)ncn1 (stereo unspecified) | 6.34
Cc1ccc(N2CCCN(C(=O)C3CCCO3)CC2)nn1 (stereo unspecified) | -72.5
c1ccc(COc2cccc(CNC3CCc4ncnn4C3)c2)cc1 (stereo unspecified) | 33.6
C=C(C)COc1cccc(CNC(COC)c2ccnn2C)c1 (stereo unspecified) | 37.6
O=C(c1cc(C2CC2)on1)N1CCCC(n2cncn2)C1 (stereo unspecified) | 56.6
CC(=O)N1CCC2(CCN(C(=O)c3ccc(C)c(C(F)(F)F)c3)CC2)C1 | 16.5
Cc1nc(-c2cn(CCN)nn2)n(-c2ccc(C(F)(F)F)cc2)n1 | 76.8
c1cnn(CC2CN(c3ncnc4sccc34)CCO2)c1 (stereo unspecified) | 45
CCN1CCN(C(=O)NCc2ccccc2Cn2cncn2)CC1 | 32.7
COc1ccc(-n2cc3nc(N4CCCC4)[nH]cc-3c2=O)cc1Cl | 30.8
CNC(=O)c1ccc(C(=O)N2CCCC(n3ccnc3)C2)cn1 (stereo unspecified) | 18.2
CCOc1ccccc1C(CC(=O)Nc1ncc(C)s1)NC(C)=O (stereo unspecified) | 39.3
Cc1cnn(CC2CCCN2CC(=O)Nc2cc(C(C)C)no2)c1 (stereo unspecified) | -35.7
CN(Cc1ccccc1)CC(O)Cn1cnc2ccc(Br)cc2c1=O (stereo unspecified) | 14.92
COCCNC(=O)c1cc(-c2ccc3c(c2)CCO3)n[nH]1 | -18.9
Cc1ccc(O[C@@H]2C[C@H]3CN(C(=O)Cc4ccccn4)CCN3C2)cc1 | 84.7
CNc1cncc(C2CCCN2Cc2ccnc(C)n2)n1 (stereo unspecified) | 48.6
COc1cc(CNc2cc(-c3nncn3C)ccn2)cc(OC)c1OC | 53.4
CCN1CCN(C(=O)c2[nH]c3ccccc3c2Cl)[C@H]2CS(=O)(=O)C[C@H]21 | -9.87
Cc1cccc(CN2CCc3ncnc(C4CC4)c3CC2)n1 | -27.4
COCCN1C2(CCN(Cc3nccs3)C2)c2ccccc2S1(=O)=O (stereo unspecified) | 14.8
O=c1[nH]c2c(c(=O)n1C1CCCCC1)CCC2NCCc1ccccc1 (stereo unspecified) | 37.9

SMILES | INHIBITION [%]
Cc1noc([C@H]2COC[C@H]3CN(C(=O)Cc4ccsc4)C[C@H]32)n1 | -32
CS(=O)(=O)N1CCCC(c2cccc(-c3ccccc3F)n2)C1 (stereo unspecified) | 12.675
C[C@@H]1CN(C(=O)C2CCOCC2)C[C@]12CCN(c1cccnc1)C2=O | 18.5
CC(=O)c1ccc(NC(=O)c2ccc3c(c2)C2(CCCCC2)CN3)cc1 | 64.7
COc1ccc(C(=O)C2CCCN(c3nccc(N)n3)C2)c(C)c1 (stereo unspecified) | 51.2
CC(C)n1nc2c(cc1=O)CN(Cc1nc3ccccc3o1)CC2 | 26.5
COc1ccc(-c2nccn2CC(O)CN2CCCC2)c(F)c1 (stereo unspecified) | 61.5
Cc1ccsc1C1CCCCCN1Cc1cn(C)nc1C (stereo unspecified) | 49
CC(C(=O)O)n1nc(C(F)(F)F)c(Br)c1C1CC1 (stereo unspecified) | 38.3
COCCN1CCCC1c1nccnc1Nc1nccs1 (stereo unspecified) | 61.9
Cc1cc(C)n(CC2CCCN2C(=O)Cc2c(C)nc(C)[nH]c2=O)n1 (stereo unspecified) | 2.3
Cc1noc(C)c1-c1cc(CC2CCN(C(=O)c3cc[nH]n3)C2)ncn1 (stereo unspecified) | 21.9
COc1ccccc1NCc1cscn1 | 27.5
Cc1cc(C)c2c(NCCC3(O)CCCC3)ncnc2n1 | 42.3
CCc1nc(CN2CCCC(NCc3nc(C)c(C)o3)C2)no1 (stereo unspecified) | -2.19
COC1COC2(CCN(C(=O)c3cscn3)CC2)C1 (stereo unspecified) | 53.9
CO[C@H]1CCN(S(=O)(=O)c2cn(C)cn2)[C@H]1Cc1ccccc1 | -8.85
Cc1ccc(NC2CCN(C(=O)CCNc3ncccn3)CC2)nn1 | -24.2
CCN(c1ccc(C(=O)N2CCCCCC2)cc1)S(=O)(=O)CC | 3.77
CCc1nnc2n1CC(CNCc1nc(C)c(C)o1)CC2 (stereo unspecified) | -8.22
CCN1CCC2(CN(C(=O)N(C)C)CC23CCN(CC2CC2)CC3)C1=O (stereo unspecified) | -38.1
CN1CC=C(c2noc(CCC(=O)N3CCc4ccccc43)n2)CC1 | 32.5

SMILES | INHIBITION [%]
CCN(CC1CN(Cc2nc(C3CC3)no2)CCO1)c1cccnn1 (stereo unspecified) | 87.6
CN1CCN(C(=O)c2n[nH]c3c2CN(Cc2nccs2)CC3)CC1 | -105
CCCc1n[nH]c(C2CN(CCNS(C)(=O)=O)CCO2)n1 (stereo unspecified) | -69
CN1CC(Oc2ccc(Cl)cc2)=NC(SCC(=O)c2ccccc2)=N1 | 12.9
CCCc1nc(C(=O)NCc2cccnc2-n2cncn2)cs1 | -22.1
Cn1cc(CCC(=O)N2CCCN(c3ncccc3C#N)CC2)cn1 | 37.4
CCOCCN1CCN(C=C2NN=C(c3occc3C)O2)CC1 | 70.3
O[C@@H]1CN(CC2=Cc3cc(Cl)ccc3OC2)CC[C@H]1N1CCCCCC1 | 31.9
O=S(=O)(c1cccs1)N1CCCn2cnc(CO)c2C1 | 26.3
Cc1nnsc1C(=O)NCc1nn(C2CCCC2)c2c1CCCC2 | 49.4
NC(=O)NCC(=O)N1C[C@@H]2CC[C@H]1CN(C1Cc3ccccc3C1)C2 | 21
Cn1c(N)nnc1SCc1ccc(Cl)cc1Br | 11.6
Cc1ccc2nc(C3CCN(CC(C)C)CC3)nc(O)c2c1 | -8.07
COC(=O)c1ccoc1CN(C)Cc1ccccc1 | 37.1
Cc1nc(CNCC2CN(C3CC3)CCO2)cs1 (stereo unspecified) | 27.4
Cc1c(Br)cccc1S(=O)(=O)NCc1ccnn1C | 37.1
COc1ccccc1NC(=O)CC(C)NCCc1sc(C)nc1C (stereo unspecified) | 71.3
CC(c1ccon1)N(C)Cc1cc(O)c2cc(F)ccc2n1 (stereo unspecified) | 36
CN1CCCC(CCC(=O)N2CCc3[nH]c(-c4ccccc4)nc3C2)C1 (stereo unspecified) | 23
Cc1ccc(-c2cn(C3CCN(C(=O)[C@H]4CCCO4)CC3)nn2)cc1 | 23.3
Cc1ccc(C)n1-c1c(C(=O)NCC(C)Cn2cccn2)cnn1C (stereo unspecified) | 5.36
Cc1cc(CN2CCCCC2Cn2cncn2)no1 (stereo unspecified) | 20.8

SMILES | INHIBITION [%]
Cn1cc(NC(=O)CCc2ccsc2)ccc1=O | 59.3
Cc1ccccc1CN1CCC2(COCc3cnc(N(C)C)nc32)C1 (stereo unspecified) | 21.8
CCCN1CCC2(C1)c1ccccc1S(=O)(=O)N2Cc1ccc(F)cc1 (stereo unspecified) | 23.3
CC(CC(=O)NCCS(N)(=O)=O)C1CCCCC1 (stereo unspecified) | 16
CN1CCN(C(=O)c2cc(C#N)cn2C)c2ccccc2C1 | -59.5
CN1CCOC(C)(C(=O)Nc2nc(C(C)(C)C)cs2)C1 (stereo unspecified) | 7.5
O=C1NCCCc2[nH]c(C3CCCN(C(=O)C4CC4)C3)nc21 (stereo unspecified) | 26.8
COCCCNC(=O)CN1CCC(c2ccccc2)C1 (stereo unspecified) | -4.99
CCOC(=O)Cn1nnnc1-c1ccccc1 | 64
COC(=O)c1cccn1C1CCN(S(=O)(=O)c2ccccc2)CC1 | 19.5
CC(C)(C)c1nc(CN2CCC(c3nc4cc(Cl)ccc4o3)CC2)no1 | 56.9
CNc1nc(CNC(=O)Nc2ccccc2OC(C)C)cs1 | 32.3
CCSc1ccccc1C(=O)NCCN1CCC(c2cccs2)CC1 | 38
O=S(=O)(CC1CCOCC1)NCc1ccnc(O)c1 | 2.82
O=S(=O)(Cc1ccccc1)NCC1CCN(c2cnccn2)CC1 | -45.8
CC(NC(=O)NCc1ccccc1F)(C(=O)O)c1ccco1 (stereo unspecified) | 25.1
Cc1cnn(C2CCCN(C(=O)c3ccc(-n4cnnn4)cc3)C2)c1 (stereo unspecified) | 47.4
CCCc1noc(C2CC(=O)N(Cc3ccccc3)C2)n1 (stereo unspecified) | 11.1
COc1ccc(Cl)cc1C(=O)N1CCOC2(CNCCOC2)C1 (stereo unspecified) | 16.8
Cc1nccc(C(=O)NC(COCC(C)C)c2ccco2)n1 (stereo unspecified) | -19.4
CNC(=O)[C@@]12CCO[C@@H]1CCN(S(=O)(=O)c1ccc(C)cc1)C2 | 21.8
CC(C)[C@@H]1CN(C(=O)C2(c3ccccc3)CC2)C[C@H]1C(=O)O | 50.1

SMILES | INHIBITION [%]
COC(=O)CN1Cc2cc3c(cc2NCCC1=O)OCO3 | 41.1
Cc1ccc(CN2CC[C@H]3[C@H]2CCN3S(=O)(=O)C2CC2)cc1 | 8.85
Cn1c(CN2CCCc3cc(F)cc(F)c32)cc(=O)n(C)c1=O | 12.8
Cc1oc(-c2cccs2)nc1C(=O)N(C)C1(C#N)CCC1 | -11.6
COCCC(=O)N1CCn2cc(CN3CCN(C)CC3)nc2C1 | -17.2
CN(C)CC(=O)NC1CC(C)(C)Cc2nc(C(C)(C)C)ncc21 (stereo unspecified) | 43.6
CN1CC[C@]2(CN(CC3CCOC3)C[C@H]2c2ccccc2)C1=O (stereo partly specified) | 57.3
Nc1nccc(N2CCC(Cc3ccccc3Cl)(C(=O)O)CC2)n1 | 23.5
COc1cc(N2CCC3(CC2)CN(CCO)c2ccccc23)ncn1 | 93.1
O=C([C@@H]1COC[C@H]2CN(CC3CCCC3)C[C@H]21)N1CCOCC1 | 65.9
O=C(Nc1cccc(OCc2ccc(F)cc2)c1)C1COCCO1 (stereo unspecified) | 10.3
CC(C)(C)NC(=O)Cn1nc(C2CC2)cc(C(F)(F)F)c1=O | 28.7
CCN(Cc1cc(Cl)ccc1OC)Cc1nccn1C | 15.3
Fc1ccc(CN2CCCC2Cn2cncn2)c2ncccc12 (stereo unspecified) | 79.2
Cc1nc(CN2CCOC(Cn3cccn3)C2)nc2ccccc12 (stereo unspecified) | -31.8
Cc1c(O)oc(-c2ccc(Br)cc2)nc1=O | 55.5
O=C(Cc1ccccn1)N1C[C@H]2CC[C@@H](C1)N(Cc1ccccc1)C2=O | -4.86
CCNC(=O)CNS(=O)(=O)c1cc(Br)ccc1F | 53.6
